Molecules are shown by their SMILES. Records with an inconclusive call do not appear. Entries that show only a call come without a potency. The source made the active and inactive calls. Calls follow the shape of the dose curve; as a rule, active = well fitted inhibition curve with a large enough effect; inconclusive = small, poorly fitted or top-dose-only effect; inactive = no such curve, though single readings can be large or run the other way.

The text below walks through data of PubChem BioAssay AID652180 (National Center for Advancing Translational Sciences (NCATS), 2013).

The assay in a line: qHTS Assay for Lipid Storage Modulators: 3T3L1 Assay against Probe and Analogs. Conditions: 3T3-L1 lipid droplets, BODIPY imaging, oleic acid, 18-24 h; series mostly up to 46.1 µM. From the text: Storing lipids as a reservoir for energy or the anabolism of elementary metabolites is a common feature of probably all cells and is conserved from bacteria to humans. The universal cellular lipid storage organelle is the so-called lipid storage droplet (LD). Although ubiquitous, LDs share a simple structure composed of a hydrophobic core that harbors the storage lipids, which is shielded by a droplet-specific phospholipid monolayer to which proteins are attached. The current model of LD biogenesis involves an incorporation of the lipid core into the membrane leaflets of the endoplasmic reticulum (ER) followed by a subsequent budding-like maturation of a LD, which ultimately pinches off. Once released, LD volume can increase by localized lipogenesis or fusion of existing droplets. Storage lipids are re-mobilized enzymatically by lipase activity. Lipase regulation in the adipocyte is heavily studied and involves multiple components including catecholamine signaling, the LD-associated proteins Perilipin and comparative gene identification-58 (CGI-58) and at least two lipases named hormone sensitive lipase (HSL) and adipocyte triglyceride lipase (ATGL). LD regulation outside of the adipocyte is poorly understood and only few components are known. However, there is an urgent need to learn more about ectopic fat depots as mislocalized storage of lipids, for example in the liver or muscle, is an eminent health problem associated with insulin resistance or the metabolic syndrome. We developed a laser-scanning cytometer assay to enable 1,536-well screening and combined the results of the small molecules screen with an RNAi database based on lipid storage. In this assay we tested analogs of the probe against a mammalian cell line (3T3L1), to see if these small molecules could disrupt lipid storage. NIH Molecular Libraries Probe Production Centers Network [MLPCN] NIH Chemical Genomics Center [NCGC] MLPCN Grant: MH085686 Assay Submitter (PI): Mathias Beller, Max-Planck-Institut fur Biophysikalische Chemie
3T3L1 cells were obtained from ATCC (CL-173). 4 uL of cells at 1.25 X 105 cell/mL were dispensed into 1536 well Poly-D-Lysine coated black with clear bottom imaging plates (Corning, #7356) to obtain 500 cells/well, and cultured at 37 °C, 95% humidity, and 5% CO2 overnight. The culture medium used was OPTI-MEM containing 5% fetal bovine serum (FBS). Triacsin C (Sigma-Aldrich T-4540), an inhibitor of long-chain fatty acyl CoA synthetase that blocks synthesis of triglycerides, was used as a positive control for lipid under-storage. A total of 23 nL of compounds dissolved in DMSO at different concentrations were transferred to the assay plates using a Kalypsys 1536-pin tool, the final DMSO concentration was 0.46%. One microliter of oleic acid at 400 uM (Calbiochem, #4954) was added to induce lipid droplet formation in the cells, and the plates were lidded. After 18-24 hours of incubation at 37 °C, 95% humidity, and 5% CO2, cells were fixed (8 % paraformaldehyde in PBS, 30 min, room temperature), washed three times with PBS, then stained for lipid droplet and nucleus using 4uL of PBS solution containing BODIPY lipid dye 493/503 (1:2000 dilution, Life Technologies, #3922) and Hoechst 33342 (1:1000, Life Technologies, #H3570) with Washer dispenser EL406(Biotek). Images were acquired using InCell 2000 (GE). Number of cells, number of lipids and sizes of lipids were analysis using GE Investigator software.
(In general: qHTS replaces the single test concentration by a dilution series.)
With `O=C(Nc1cccc2nn(-c3ccc(F)cc3)cc12)c1ccccn1`, the Potency entry is “inactive”.

Consider `Cc1cccc(-c2ccc3ncnc(NCc4cccc(F)c4)c3c2)c1`, for which the Potency entry is “inactive”.

As for `CCOC(=O)C1CCN(C(=O)C(C)(C)NC(=O)Nc2ccc3c(c2)CCC3)CC1`, the Potency result was “inactive”.

With `CC(C)(C)OC(=O)NCCOCCOCCOCCn1ncc2c1CCCC2NC(=O)c1ccccn1` (stereo not given), the Potency result was “inactive”.

Consider `CCOC(=O)C1CCN(C(=O)C(C)(C)NC(=O)Nc2ccc3sccc3c2)CC1`, for which the Potency result was “inactive”.

For `CCOC(=O)C1CCN(C(=O)C(C)(C)NC(=O)Nc2ccc([N+](=O)[O-])cc2)CC1`, the Potency result is “inactive”.

Consider `CC(C)(NC(=O)Nc1ccccc1Cl)C(=O)N1CCC(C(=O)O)CC1`, for which the Potency result is “inactive”.

For the compound `O=C(NC1CCCc2c1cnn2-c1ccc(F)cc1F)c1ccsc1` (stereo not given), the Potency result is “inactive”.

In the case of `CCOC(=O)C1CCN(C(=O)C(C)(C)NC(=O)Nc2ccc(OC)c(Cl)c2)CC1`, the Potency entry is “inactive”.

For `CCOc1ccc(CCNC(=O)c2ccc(N3N=C(C)CC3=O)cc2)cc1OCC`, the Potency entry was “inactive”.

Consider `CCOc1ccc(CCNC(=O)c2cc3sccc3n2Cc2ccccc2)c(F)c1OCC`, for which the Potency is 526 nM (active).

For `COc1ccc(-n2ncc3c2CCCC3NC(=O)c2ccccn2)cc1` (stereo not given), the Potency entry is “inactive”.

`O=C(NC1CCCc2c1cnn2-c1ccc(F)cc1F)c1cccc(=O)[nH]1` (stereo not given): the Potency result was “inactive”.

Take `CN(C)Cc1ccc(-c2nc3cccc4c3n2CCNC4=O)cc1`: the Potency result was “inactive”.

Turning to `CCOc1cc(F)c(CCNC(=O)c2cc3sccc3n2Cc2ccccc2)cc1OCC`, the Potency is 14.8 nM (active).

Take `C[C@@H](NCCCc1cccc(C(F)(F)F)c1)c1cccc2ccccc12`: the Potency entry was “inactive”.

Turning to `O=C(Cc1ccccc1)NC1CCCc2c1cnn2-c1ccc(F)cc1F` (stereo not given), the Potency entry was “inactive”.

`O=C(NC1CCCc2c1cnn2-c1ccc(F)cc1F)c1ccccn1` (stereo not given): the Potency result was “inactive”.

On to `O=C(NCCc1ccc(O)c(O)c1)c1cc2sccc2n1Cc1ccccc1`, for which the Potency entry is “inactive”.

As for `O=C(NC1CCCc2c1cnn2-c1ccc(F)cc1F)c1ccc(C(=O)c2ccccc2)cc1` (stereo not given), the Potency result is “inactive”.

For `CCn1c(C(=O)NCCc2ccc(OC)c(OC)c2)cc2sccc21`, the Potency result is “inactive”.

For `CCOC(=O)C1CCN(C(=O)C(C)(C)NC(=O)Nc2ccc(N)cc2)CC1`, the Potency result is “inactive”.

With `CCOc1ccc(CCNC(=O)c2ccc3[nH]ccc3c2)cc1OCC`, the Potency entry was “inactive”.

Consider `O=C(c1cc2sccc2n1Cc1ccccc1)N(CCc1ccc(O)c(O)c1)Cc1ccccc1`, for which the Potency entry is “inactive”.

Turning to `O=C(NC1CCCc2c1cnn2-c1ccc(F)cc1F)C1CCCCN1` (stereo not given), the Potency result was “inactive”.

With `CC(C)(C)OC(=O)NCCOCCOCCOc1ccc(-n2ncc3c2CCCC3NC(=O)c2ccccn2)cc1` (stereo not given), the Potency result is “inactive”.

As for `O=C(N[C@H]1CCCc2c1cnn2-c1ccc(F)cc1F)c1ccccn1`, the Potency result is “inactive”.

Consider `CN(C)CC(=O)NC1CCCc2c1cnn2-c1ccc(F)cc1F` (stereo not given), for which the Potency entry is “inactive”.

`CCOc1ccc(CCNC(=O)c2cnon2)cc1OCC`: the Potency entry is “inactive”.

On to `COc1cc(C)c(Sc2cnc(NC(=O)c3ccc(CNC(C)C(C)(C)C)cc3)s2)cc1C(=O)N1CCN(C(C)=O)CC1` (stereo not given), for which the Potency is 3320 nM (active).

As to `O=C(NC1CCCc2c1cnn2-c1ccc(O)cc1)c1ccccn1` (stereo not given), the Potency entry was “inactive”.

Regarding `O=C(NC1CCCc2c1cnn2-c1ccc(F)cc1F)c1ccncc1` (stereo not given), the Potency entry is “inactive”.

Consider `Cc1cc(SCc2sc(-c3ccc(C(F)(F)F)cc3)nc2C)ccc1OCC(=O)O`, for which the Potency result was “inactive”.

For `CCOC(=O)C1CCN(C(=O)C(C)(C)NC(=O)Nc2ccc(CN3CCOCC3)cc2)CC1`, the Potency result was “inactive”.

`CCOc1ccc(CCNC(=O)c2cc3sccc3n2C(C)C)cc1OCC`: the Potency was 29.6 nM (active).

For `CCOc1ccc(CCNC(C)=O)cc1OCC`, the Potency entry is “inactive”.

In the case of `O=C(NCCc1ccc2c(c1)OCO2)c1cc2sccc2n1Cc1ccccc1`, the Potency result is “inactive”.

In the case of `CCOc1ccc(CCNC(=O)C2=C(C)OCCO2)cc1OCC`, the Potency entry is “inactive”.

On to `CCOc1ccc(CCNC(=O)c2cc3sccc3[nH]2)cc1OCC`, for which the Potency is 4690 nM (active).

On to `CC(C)(C)OC(=O)NC1CCCc2c1cnn2-c1ccc(F)cc1F` (stereo not given), for which the Potency entry is “inactive”.
